Compound activity from PubChem BioAssay.
Rows were chosen to be rich in hits. Some 3.1% of all compounds tested hit in one or more screens of this group.
KCC2 mod: KCC2 cotransporter modulators, thallium flux, primary screen, cell-based, HEK293 KCC2, FluoZin-2 fluorescence, MLSMR; KCC2 cells, thallium flux FluoZin-2 fluorescence; B-score of Tl+ flux slope (higher = more flux/activation; lower = inhibition) at 10 µM; 2.2% of 190,000 active; AID 1456, 2008;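 active means thallium flux slope and its plate-corrected score both differing from the plate sample mean at a set confidence after two filtering rounds, in either direction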;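 further: slope of fluorescence scaled to starting intensity during 10 to 20 s after thallium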
S1P3 antagonist: S1P3 receptor antagonists, primary screen, cell-based. Sphingosine 1-phosphate receptor 3 (Homo sapiens), Q99500. CHO S1P3 NFAT-BLA reporter, FRET fluorescence, antagonist mode. inhibition, % at 4.98 µM. 0.27% of 170,000 active. AID 485, 2006;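 active means inhibition above the plate cutoff, the mean inhibition of test wells on that plate plus 3 SD, cut at about 28% in these data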;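 further: cells challenged with S1P at its EC80 of 0.8 µM; blue over green emission ratio from cleaved BLA substrate after 4 h stimulation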
EP2 modulator: EP2 receptor modulators, cAMP readout, primary screen, cell-based, HTRF cAMP, PGE2 stimulation; Prostaglandin E2 receptor EP2 subtype (Homo sapiens), P43116; EP2-expressing cells, cAMP HTRF FRET, PGE2 co-stimulation; induction, % at 25 µM; 0.83% of 260,000 active; AID 940, 2007;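 active means compounds whose cAMP rise, as percent of the full-agonist control response, exceeds 60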;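 further: rat C6 glioma line stably carrying human EP2 under a CMV promoter; the protocol text gives 20 µM as final concentration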
Target sequence (P43116 whole entry, looked up): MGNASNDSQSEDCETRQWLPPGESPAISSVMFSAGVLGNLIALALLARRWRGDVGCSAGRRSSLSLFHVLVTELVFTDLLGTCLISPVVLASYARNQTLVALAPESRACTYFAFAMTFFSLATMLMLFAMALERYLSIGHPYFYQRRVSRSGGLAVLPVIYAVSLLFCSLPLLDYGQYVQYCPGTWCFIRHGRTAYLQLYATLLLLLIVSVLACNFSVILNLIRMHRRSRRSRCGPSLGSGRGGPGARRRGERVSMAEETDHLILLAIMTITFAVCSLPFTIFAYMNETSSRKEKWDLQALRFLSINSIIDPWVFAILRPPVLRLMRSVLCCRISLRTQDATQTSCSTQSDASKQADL
EP2 antag: human EP2 receptor antagonists, primary screen, TR-FRET cAMP, C6 glioma cells; C6 glioma cells expressing human EP2; cells stimulated with saturating PGE2; inhibition, % at 25 µM; 0.52% of 260,000 active;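 active means percent inhibition above 40 after rounding to a whole number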;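 further: rat C6 glioma host cells with rolipram phosphodiesterase inhibitor present; the protocol text gives 20 µM as final concentration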
Hits are given with their value; n = inactive; x = no result shown; ! = a repeat was not active.

SMILES	KCC2 mod	S1P3 antagonist	EP2 modulator	EP2 antag
CCCCN(C(=O)c1cccc2c(=O)c(C)c(-c3ccccc3)oc12)c1ccccc1	n	n	63.7	n
CCC(c1nnnn1C1CCCCC1)N(Cc1ccco1)Cc1cc2c(C)ccc(C)c2[nH]c1=O (configuration not stated)	x	x	76.5	n
CCOc1ccc2[nH]c(=O)c(CN(Cc3cccnc3)C(=S)NCc3ccco3)cc2c1	x	x	n	n
CCN(c1cccc2ccccc12)S(=O)(=O)c1ccc(Cl)nc1	n	n	64.8	n
Cc1nc2ccc(-c3nc4ccccc4o3)cc2[nH]1	n	x	n	n
CCCCOc1ccc2c(C)cc(=O)oc2c1OCCCC	n	x	62.4	n
C=C(C)CNC(=S)Nc1nc2c(cc1C(=O)OCC)CCCC2	43	n	n	n
COc1ccc(NC(=O)N2C3CCC2CC(O)(c2nccn2C)C3)cc1 (configuration not stated)	x	x	n	x
Cc1cccc(C(=O)NC(=S)Nc2ccccc2C(=O)O)c1	n	n	n	n
N#CCNC(=O)c1sc2ccccc2c1Cl	x	x	n	n
CN1[C@@H](C(=O)NCCc2ccccc2)C[C@@H](c2ccc(F)cc2)NS1(=O)=O	x	x	n	x
CCC(c1nnnn1C1CCCCC1)N(Cc1cc2cc(C)ccc2[nH]c1=O)C1CCCC1 (configuration not stated)	x	x	n	n
COC(=O)c1sc2ncccc2c1OCc1cccc(Cl)c1	n	x	n	n
N#Cc1c(NC(=S)NC(=O)c2cccnc2)sc2c1CCCCC2	x	x	n	n
Cc1ccc(S(=O)(=O)N(C)c2ccccc2)cc1	x	x	n	n
O=c1cc(-c2ccccc2Cl)oc2c(NS(=O)(=O)c3cc(Cl)cc(Cl)c3O)ccc(O)c12	20.2	n	n	45.0
CC1=CC(=O)C=C(C)C1=NOS(=O)(=O)c1ccccc1	n	x	n	56
C/C(=N\NC(=S)NCCc1ccccc1)c1ccc(C#N)cc1	n	x	n	n
CCC(C(=O)OC)n1c(-c2ccccc2)nc2ccccc2c1=O (configuration not stated)	x	n	68.6!	n
O=C(O)Cc1cc(Cl)ccc1O	x	x	n	n
CCC(C)(C)n1nnnc1C(c1cc2cc(C)cc(C)c2[nH]c1=O)N1CCCC(C)C1 (configuration not stated)	x	x	85.8	n
C/C(=N\NC(=S)NCCc1ccccc1)c1ccc(C)cc1	2.91	x	n	n
Cc1cc(OC(=O)c2ccccc2)n(CCC#N)n1	n	102	n	n
Cc1nnc(SCC(=O)n2c3c(c4ccccc42)CCCC3)s1	n	n	64.3	n
Cc1cccc(C)c1NC(=O)CN1CCC(c2nc3ccccc3s2)CC1	x	x	n	n
SMILES	KCC2 mod	S1P3 antagonist	EP2 modulator	EP2 antag
c1ccc(CN2CCC(NCc3ccc4c(c3)OCO4)C(c3ccccc3)C2)cc1 (configuration not stated)	x	x	n	n
Cc1cccc(Nc2nc(N)c([N+](=O)[O-])c(NCc3ccccc3)n2)c1	n	n	75.6	n
Cc1ccc2nc(SCC(=O)c3ccccc3)c(C#N)cc2c1	x	x	n	n
S=c1nc[nH]c2c1sc1nc(-c3ccccc3)c3c(c12)CCCC3	19.6	n	n	n
O=C(CCc1ccccc1)NNC(=S)NC(=O)c1ccc(Cl)cc1	68.3	x	n	n
CCC(c1nnnn1C(C)(C)C)N(Cc1cc2cc(C)ccc2[nH]c1=O)C1CCCCC1 (configuration not stated)	x	x	75.1	n
O=C(c1ccco1)N(Cc1ccc([N+](=O)[O-])cc1)c1ccc(Cl)cc1	n	x	n	n
Cc1nc(-c2ccccc2)cc(=O)[nH]1	n	n	n	n
COc1ccc(C2CC(C(F)(F)F)n3nc(C(=O)O)cc3N2)cc1OC (configuration not stated)	x	n	61.6	n
COc1cc(O)c2c(O)c3c(c4c2c1[C@]1(C4)C(C)=CCCC1(C)C)[C@H](O)[C@@]1(O)CC(=O)C(C(N)=O)=C(O)[C@]1(O)C3=O	x	x	n	50.9
Cc1ccccc1C(=O)NNC(=S)NC(=O)c1ccc(Cl)cc1Cl	27.8	x	n	n
Cc1ccc(C(=O)NC(=S)NNC(=O)COc2ccccc2C)cc1	31.1	n	n	n
CC(C(=O)NCCCN1CCCc2ccccc21)N1C(=O)NC(C)(C)C1=O (configuration not stated)	x	x	n	n
CC(C)C(=O)NC(c1ccc(F)c(F)c1)c1nccn1C (configuration not stated)	x	x	n	n
